# Records with an inconclusive call do not appear. A call without a number means that no potency is given here. Active and inactive are the calls of the source. Calls come from the whole dose curve; as a rule, active = well fitted activation curve with a large enough effect; inconclusive = small, poorly fitted or top-dose-only effect; inactive = no such curve, though single readings can be large or run the other way.
# Target: Relaxin receptor 1 (Homo sapiens) (UniProt Q9HBX9)
# Test: qHTS Assay for Agonists of the Relaxin Receptor RXFP1: RXFP1 Hit Validation; note: nearly all actives have a fitted effect of over 65% in size;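 for activation: cAMP rise lowers the TR-FRET signal in lysed cells with PDE4 inhibitor present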
# Conditions: HEK293T-RXFP1 cAMP TR-FRET, 30 min; series mostly up to 115 µM
# Text: NIH Chemical Genomics Center [NCGC] NIH Molecular Libraries Probe Production Centers Network [MLPCN] MLPCN Grant: R03 MH085705-01A1 Assay Submitter (PI): Alexander Agoulnik NCGC Assay Overview: The relaxin hormone is involved in the variety of biological functions in normal tissues and diseases. The role of relaxin is well-established in female reproduction and parturition, mammary gland and endometrial development, maintenance of myometrial quiescence during pregnancy. Relaxin signaling through its G protein-coupled receptor (GPCR) RXFP1 results in ECM remodeling through regulation of collagen deposition, cell invasiveness, proliferation and overall tissue homeostasis. […] Recombinant human relaxin (rhRlx) is currently being tested in clinical trials as a protective agent in congestive heart failure, in treating severe preeclampsia, and as an anti-fibrotic agent in systemic sclerosis. Upon relaxin binding RXFP1 activation leads to the activation of adenylate cyclase (AC) via Gs. cAMP will activate PKA, which phosphorylates many signaling proteins. Thus, detection of cAMP increase is an easy and reliable indication of relaxin receptor activation. To screen for agonists of the relaxin receptor, a HEK293T cell line stably transfected with RXFP1 was used. RXFP1 activation was assayed by changes in cAMP levels as detected with a time-resolved fluorescence energy transfer (TR-FRET) cAMP detection kit.
# NCGC Assay Protocol Summary: This is a cell-based assay for cAMP second messenger response to screen for agonists of the RXFP1 receptor. The assay was conducted in the presence of a PDE4 inhibitor (Ro 20174). The cells were lysed and the cAMP levels were measured with a TR-FRET cAMP kit. Presence of cAMP in the cell lysate disrupts binding between the cryptate-labeled anti-cAMP and d2-labeled cAMP pair, leading to a decrease in the TR-FRET signal. Data were normalized to the controls for basal activity (buffer only) and 100% activity (29 nM porcine relaxin). The EC50 values were determined from concentration-response data modeled with the standard Hill equation 1536-well assay protocol for the HEK293 RXFP1 cAMP assay: (1) Add 3 ul HEK293 RXFP1 cell culture. 2000 cells/well in DMEM/F12, 10% FBS, 1x Pen/Strep (dispensed offline with MultiDrop Combi). (2) Incubate 16-24 hr at 37C, 5% CO2. (3) Add 1 ul 400uM Ro20174 in DPBS, 0.05% BSA, 0.005% Tween 20. (3) Add 23 nl compounds in DMSO solution. Final concentration was 0.5 - 58 uM. (4) Incubate 30 min at 37C, 5% CO2. (5) Add 1 ul cAMP-d2 in lysis buffer (HTRF cAMP HiRange kit, CisBio). (6) Add 1 ul anti-cAMP antibody-cryptate in lysis buffer (HTRF cAMP HiRange kit, CisBio). (7) Incubate 30 min at room temperature. […] Keywords: relaxin, RXFP1, RXFP2, G-protein coupled receptor, cAMP, agonist, high throughput screening, MLSMR, MLSCN, NIH Roadmap, qHTS and NCGC
# Potency is the fitted concentration of half-maximal effect.
# Chain of Relaxin receptor 1 (Homo sapiens) (Q9HBX9 whole entry, looked up): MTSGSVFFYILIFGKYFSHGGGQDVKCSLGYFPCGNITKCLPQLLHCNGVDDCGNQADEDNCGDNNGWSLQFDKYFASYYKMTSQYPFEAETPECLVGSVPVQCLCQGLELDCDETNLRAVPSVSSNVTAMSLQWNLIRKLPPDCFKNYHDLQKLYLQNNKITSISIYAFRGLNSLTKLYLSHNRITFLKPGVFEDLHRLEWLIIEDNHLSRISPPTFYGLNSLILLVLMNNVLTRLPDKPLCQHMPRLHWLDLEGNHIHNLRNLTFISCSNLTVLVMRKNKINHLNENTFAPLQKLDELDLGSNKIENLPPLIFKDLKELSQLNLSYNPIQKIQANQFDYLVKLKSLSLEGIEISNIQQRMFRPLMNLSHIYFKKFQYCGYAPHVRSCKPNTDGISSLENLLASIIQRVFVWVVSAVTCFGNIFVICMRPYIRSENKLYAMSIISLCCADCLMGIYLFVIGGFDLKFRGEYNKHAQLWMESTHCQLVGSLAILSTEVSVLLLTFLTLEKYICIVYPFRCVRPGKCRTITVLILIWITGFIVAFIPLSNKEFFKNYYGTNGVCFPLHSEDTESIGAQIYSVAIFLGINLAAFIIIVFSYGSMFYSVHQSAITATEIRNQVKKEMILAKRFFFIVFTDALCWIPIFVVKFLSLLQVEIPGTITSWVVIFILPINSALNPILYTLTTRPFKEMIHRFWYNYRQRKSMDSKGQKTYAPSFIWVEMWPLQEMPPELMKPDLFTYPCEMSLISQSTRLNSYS
row,SMILES,Potency
1,COc1ccc(NC(=O)CSc2nc(-c3ccc(C)cc3)cc(C(F)(F)F)c2C#N)cc1,inactive
2,C=C(C)C(=O)Nc1cccc(C2=NOC3(C2)C[C@@H](C(N)=O)N(C(=O)c2ccc(Cl)cc2)C3)c1 (stereo not given in full),inactive
3,Cc1cc(C)nc(NS(=O)(=O)c2ccc(N3C(=O)c4ccccc4C3=O)cc2)n1,29.8 µM (active)
4,Nc1c(Cl)cc(-c2[nH]c3cc(C(=O)NCCO)ccc3c(=O)c2O)cc1Cl,34.6 µM (active)
5,COc1ccc(Nc2ncc(C#N)c(N)n2)c(OC)c1,inactive
6,Cc1ccc(C(=O)Nc2ccccc2C(N)=O)o1,inactive
7,O=C(Nc1ccccc1C(=O)Nc1ccccc1C(=O)NCc1ccco1)c1ccco1,21.9 µM (active)
8,Cc1ccccc1NC(=O)c1ccccc1NC(=O)c1ccco1,inactive
9,CCN(CC)c1ccc(S(=O)(=O)N2CCOCC2)cc1NC(=O)CSc1nncn1C,12.3 µM (active)
10,O=C(Nc1ccccc1C(=O)N1CCNCC1)c1ccco1,inactive
11,O=C(CN1C(=O)c2cccc3cccc(c23)C1=O)NCCN1CCOCC1,inactive
12,Cc1ccc(Cl)cc1NC(=O)CCCN1C(=O)c2cccnc2C1=O,inactive
13,COc1ccccc1CNS(=O)(=O)c1cc(CN2C(=O)c3cccnc3C2=O)ccc1OC,30.9 µM (active)
14,CCC1(C)Cc2c(sc3c2c2ncnn2c2nnc(SCC(=O)NCc4ccco4)n32)CO1 (stereo not given),12.3 µM (active)
15,COc1cccc(C(=O)CSc2nnc(-c3cc(OC)cc(OC)c3)o2)c1,13.8 µM (active)
16,N#CCCSc1ncnc2c1oc1ccccc12,19.4 µM (active)
17,CC1(C)Cc2nc3sc4c(SCC(=O)NC(c5ccccc5)c5ccccc5)ncnc4c3cc2CO1,4.88 µM (active)
18,CC(C)(C)C(=O)Nc1ccccc1C(=O)NCc1ccco1,inactive
19,COC(=O)[C@@H]1C[C@@]2(O)[C@H](O)[C@H](O)[C@H](O)C[C@H]2N1Cc1cc(F)ccc1F,inactive
20,CCn1c(=O)c2sccc2n2c(CCCC(=O)NCc3cccnc3)nnc12,inactive

row,SMILES,Potency
1,Nc1cc2ccncc2c2ccccc12,inactive
2,O=C(O)c1ccc(N2C(=O)c3cccc4c(C(=O)O)ccc(c34)C2=O)cc1,inactive
3,Cc1nn(CC(=O)NCCN2CCOCC2)c(=O)c2cc3sccc3n12,inactive
4,CC(C)C(=O)Nc1ccc(Nc2ccccc2)cc1,inactive
5,CCN(CC)S(=O)(=O)c1ccc(C)c(NC(=O)Cn2cnc3cc([N+](=O)[O-])ccc3c2=O)c1,38.9 µM (active)
6,Cc1ccc(C(=O)Nc2ccccc2C(=O)NCc2ccco2)cc1,inactive
7,NCCNC(=O)Cc1ccc(NC(=O)Cc2ccc(Nc3ncnc4c3ncn4[C@@H]3O[C@H](CO)[C@@H](O)[C@H]3O)cc2)cc1,1.23 µM (active)
8,O=C(Nc1ccccc1C(=O)NCc1ccco1)c1ccco1,inactive
9,Cc1cccc(N2C(=O)C(O)=C(C(=O)c3cccs3)C2c2ccc(C(C)C)cc2)n1 (stereo not given),inactive
10,O=C(Nc1ccccc1C(=O)NC1CCCCC1)c1ccco1,inactive
11,CC(=O)c1sc(NC(=O)C(C)C)nc1C,15.4 µM (active)
12,Nc1c(S(=O)(=O)O)cc(NC(=O)c2ccccc2)c2c1C(=O)c1ccccc1C2=O,inactive
13,Cc1cc(C)c(NC(=O)CS(=O)CC(=O)Nc2ccc(F)cc2F)c(C)c1 (stereo not given),inactive
14,Cc1cccn2c(=O)c3cc(C(=O)NCCN4CCOCC4)c(=N)n(CCCN4CCOCC4)c3nc12,inactive
15,COc1ccc(/C=C2/SC(=O)N(CCC(=O)Nc3ccc(C)cc3)C2=O)cc1OC,inactive
16,CC(NC(=O)c1ccccc1NC(=O)c1ccco1)C(=O)O (stereo not given),inactive
17,O=C(Nc1ccccc1C(=O)N1CCN(c2ccccc2)CC1)c1ccco1,inactive
18,CN(Cc1ccccc1)C(=O)c1ccccc1NC(=O)c1ccco1,inactive
19,Cc1ccnc(NS(=O)(=O)c2ccc(N3C(=O)c4ccccc4C3=O)cc2)n1,18.8 µM (active)
20,O=C(Nc1ccccc1C(=O)NCCN1CCOCC1)c1ccco1,inactive
